Test results from PubChem BioAssay AID1159580 (chemical genetic matrix, 2015).
Several values for one entry are separate records, joined by “and”; a condition that tells them apart may be missing. Identical values can stand only once. Hit rate of the full screen: of about 5,500 compounds, about 2,000 (36%) were called active. Not shown: some 18% with an inconclusive outcome. Rule as the data show it: active = normalized growth mostly below about 0.91 (no sharp cut-off); inconclusive = no clear call, values can overlap the other calls; inactive = mostly above about 0.92. This is one part of the list.

Experiment: chemical genetic growth profiling, strain panel (AID 1159580);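 also: tested at 20 µM; growth read once vehicle control cultures reached saturation at 30 °C; 1 = growth at the plate median or of vehicle wells; lower values mean less growth of the strain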
Conditions: S. cerevisiae deletion strains, growth OD

Measured: normalized growth

CC(C)(C)NCC(O)c1cc(O)cc(O)c1 (stereo not drawn)
inactive: locus YAL013W, strain DEP1, stronger effect = lower value 1 | locus YAL021C, strain ccr4, stronger effect = lower value 0.975 | locus YAL026C, strain drs2, stronger effect = lower value 0.979 | locus YAL030W, strain snc1, stronger effect = lower value 0.98 | locus YAL040C, strain CLN3, stronger effect = lower value 0.976 | locus YBL061C, strain skt5, stronger effect = lower value 0.963 | locus YBR009C, strain hhf1, stronger effect = lower value 1.01 | locus YBR021W, strain FUR4, stronger effect = lower value 1 | locus YBR023C, strain chs3, stronger effect = lower value 0.972 | locus YBR171W, strain sec66, stronger effect = lower value 0.986 | locus YBR229C, strain ROT2, stronger effect = lower value 0.996 | locus YBR231C, strain swc5, stronger effect = lower value 0.997 | locus YBR279W, strain paf1, stronger effect = lower value 0.98 | locus YCL011C, strain gbp2, stronger effect = lower value 0.985 | locus YCL016C, strain dcc1, stronger effect = lower value 0.967 | locus YCL029C, strain bik1, stronger effect = lower value 0.987 | locus YCL061C, strain MRC1 (second series), stronger effect = lower value 0.988 | locus YCL069W, strain vba3, stronger effect = lower value 0.988 | locus YCR088W, strain abp1, stronger effect = lower value 0.984 | locus YDL005C, strain med2, stronger effect = lower value 0.959 | locus YDL035C, strain GPR1, stronger effect = lower value 0.994 | locus YDL040C, strain nat1, stronger effect = lower value 0.973 | locus YDL074C, strain BRE1, stronger effect = lower value 1.02 | locus YDL101C, strain DUN1, stronger effect = lower value 0.987 | locus YDL134C, strain PPH21, stronger effect = lower value 1 | locus YDL192W, strain arf1, stronger effect = lower value 0.971 | locus YDR001C, strain nth1, stronger effect = lower value 0.982 | locus YDR069C, strain doa4, stronger effect = lower value 0.993 | locus YDR101C, strain arx1, stronger effect = lower value 0.977 | locus YDR137W, strain rgp1, stronger effect = lower value 0.962 | locus YDR159W, strain sac3, stronger effect = lower value 0.983 | locus YDR162C, strain NBP2, stronger effect = lower value 0.995 | locus YDR195W, strain ref2 0.998 | locus YDR297W, strain sur2, stronger effect = lower value 0.99 | locus YDR318W, strain mcm21, stronger effect = lower value 0.979 | locus YDR334W, strain swr1, stronger effect = lower value 0.964 | locus YDR335W, strain msn5, stronger effect = lower value 0.984 | locus YDR363W, strain ESC2, stronger effect = lower value 0.957 | locus YDR388W, stronger effect = lower value 0.988 | locus YDR392W, strain spt3, stronger effect = lower value 0.883 | locus YDR502C, strain sam2, stronger effect = lower value 0.978 | locus YEL003W, strain gim4, stronger effect = lower value 0.992 | locus YEL037C, strain rad23, stronger effect = lower value 0.972 | locus YEL061C, strain CIN8 (second series), stronger effect = lower value 0.977 | locus YEL061C, strain CIN8, stronger effect = lower value 0.994 | locus YER002W, strain NOP16, stronger effect = lower value 1.01 | locus YER015W, strain faa2, stronger effect = lower value 0.987 | locus YER016W, strain bim1, stronger effect = lower value 0.946 | locus YER110C, stronger effect = lower value 0.97 | locus YER111C, strain swi4, stronger effect = lower value 0.967 | locus YER155C, strain BEM2 (second series), stronger effect = lower value 0.975 | locus YER155C, strain BEM2, stronger effect = lower value 0.991 | locus YER167W, strain BCK2, stronger effect = lower value 0.993 | locus YFR010W, strain ubp6, stronger effect = lower value 0.999 | locus YGL078C, strain dbp3, stronger effect = lower value 0.981 | locus YGL086W, strain mad1, stronger effect = lower value 0.987 | locus YGL167C, strain pmr1, stronger effect = lower value 0.986 | locus YGL173C, strain kem1, stronger effect = lower value 0.971 | locus YGL227W, strain vid30, stronger effect = lower value 0.98 | locus YGL240W, strain doc1, stronger effect = lower value 1.02 | locus YGL248W, strain PDE1, stronger effect = lower value 0.999 | locus YGL253W, strain hxk2, stronger effect = lower value 0.962 | locus YGR078C, strain PAC10, stronger effect = lower value 0.993 | locus YGR135W, strain pre9, stronger effect = lower value 0.982 | locus YGR229C, strain SMI1, stronger effect = lower value 0.972 | locus YGR252W, strain gcn5, stronger effect = lower value 1.15 | locus YHR013C, strain ard1, stronger effect = lower value 0.955 | locus YHR027C, strain rpn1, stronger effect = lower value 0.993 | locus YHR030C, strain SLT2, stronger effect = lower value 0.981 and 0.948 | locus YHR079C, strain IRE1 (second series), stronger effect = lower value 0.981 | locus YHR079C, strain IRE1, stronger effect = lower value 0.974 | locus YHR094C, strain hxt1, stronger effect = lower value 0.975 | locus YHR129C, strain ARP1, stronger effect = lower value 1 | locus YHR142W, strain chs7, stronger effect = lower value 0.973 | locus YHR200W, strain rpn10, stronger effect = lower value 0.987 | locus YIL066C, strain RNR3, stronger effect = lower value 0.994 | locus YIL073C, strain SPO22, stronger effect = lower value 0.938 | locus YIL125W, strain kgd1, stronger effect = lower value 0.958 | locus YIR030C, strain dcg1, stronger effect = lower value 0.992 | locus YJL092W, strain hpr5, stronger effect = lower value 0.99 | locus YJL095W, strain BCK1 (second series), stronger effect = lower value 1 | locus YJL095W, strain BCK1, stronger effect = lower value 1.01 and 0.964 | locus YJL115W, strain asf1, stronger effect = lower value 1 | locus YJL129C, strain trk1, stronger effect = lower value 0.934 | locus YJL134W, strain LCB3, stronger effect = lower value 0.987 | locus YJL154C, strain vps35, stronger effect = lower value 0.974 | locus YJL164C, strain tpk1, stronger effect = lower value 1 | locus YJL166W, strain qcr8, stronger effect = lower value 1.02 | locus YJL168C, strain set2, stronger effect = lower value 0.984 | locus YJL187C, strain SWE1 (second series), stronger effect = lower value 0.976 | locus YJR043C, strain POL32, stronger effect = lower value 1 | locus YJR066W, strain TOR1, stronger effect = lower value 0.916 | locus YJR075W, strain HOC1, stronger effect = lower value 0.98
